# Reference: PubChem BioAssay AID485297 (National Center for Advancing Translational Sciences (NCATS), 2010)
# In all, about 320,000 compounds went through this assay and about 9,100 (2.8%) were called active. Another 3% or so got no clear call; they are omitted. This excerpt belongs to a sample that is enriched for actives. Unmarked numbers belong to inactive results. Calls follow the shape of the dose curve; as a rule, active = well fitted activation curve with a large enough effect; inconclusive = small, poorly fitted or top-dose-only effect; inactive = no such curve, though single readings can be large or run the other way.
# Assay: qHTS Assay for Rab9 Promoter Activators; also: nearly all actives have a fitted effect of over 60% in size; as to activation, negative = inhibition: % of control where 0% means no effect
# Conditions: Huh7 Rab9 promoter-luciferase reporter, luminescence, 24 h; series mostly up to 9.22 µM; activation, negative = inhibition: at the top concentration
# Procedure, shortened: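 Steps: seed 1500 Huh7 Rab9-luc cells per well, rest 2 h at 37 °C; add compound in DMSO; incubate 24 h; add luciferase reagent, 10 min ambient; read luminescence.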
# Potency is read from the fitted curve at half-maximal effect.
SMILES,"activation, negative = inhibition",Potency
Cc1ccc(C(=O)CN2C(=O)NC3(CCOc4ccccc43)C2=O)s1 (stereo not drawn),-1.26%,
O=C(c1ccc(F)cc1)n1c(=S)nc2ccccn21,,891 nM (active)
CC(C)(C)C1C/C(=C/c2ccco2)C(=O)/C(=C/c2ccco2)C1 (stereo not drawn),-4.64%,
C/C(=N\NS(=O)(=O)c1ccc(Br)cc1)c1cccs1,-7.45%,
O=C(Nc1ccc(C(=O)N2CCCCC2)cc1)c1cccc([N+](=O)[O-])c1,2.09%,
CCC(CC)c1nnc(NC(=O)C2=COCCO2)s1,29%,
COc1ccc(CCNC(=O)CCc2ccccc2O)cc1OC,19.5%,
Cc1ccc(SCC(=O)Nc2ccc3c(c2)OCCO3)cc1,,3160 nM (active)
O=S(=O)([N-]c1nc2ccccc2nc1-[n+]1ccc(Cc2ccccc2)cc1)c1ccc(Br)s1,-2.42%,
CCCCN(C(=O)c1ccc(S(=O)(=O)N2CCOCC2)cc1)C1CCS(=O)(=O)C1 (stereo not drawn),1.73%,
CC(=O)Nc1cc2ccc(OC(C)=O)cc2oc1=O,3.39%,
CCOc1ccc(OCC(=O)OC(C)C(=O)NC2CCCCC2C)cc1 (stereo not drawn),-4.77%,
O=C(NNC(=O)C1CCC1)c1ccccc1,0.349%,
C/C(=N\Nc1nc(Nc2ccccc2)nc(N2CCOCC2)n1)c1cccs1,-9.1%,
CC(C)(C)OC(=O)N[C@H](C(=O)OC(C)(C)C)c1ccc(Br)cc1,-3.11%,
O=C(Nc1cccc(S(=O)(=O)Nc2ccc(Cl)cc2)c1)c1ccc2c(c1)OCCO2,-21.3%,
Cc1cccc(S(=O)(=O)CC(=O)Nc2nc(-c3ccccc3)cs2)c1,7.63%,
CN(Cc1cccs1)C(=O)CN1C(=O)c2ccccc2S1(=O)=O,22.4%,
Cc1nc2ccccc2c(-c2ccccc2)c1C(=O)c1ccccc1,-2.28%,
Cn1sc(NC(=O)c2ccccc2)nc1=O,16.5%,
CCOC(=O)/C(C#N)=C/c1ccc(N2CCCCC2)cc1,,3160 nM (active)
COc1ccc2c(c1)c(C(=O)N/N=C/c1cccs1)c(C)n2C,-6.43%,
O=C(CSc1nnc(COc2ccc(Cl)cc2)n1Cc1ccco1)N1CCNC1=O,-0.0536%,

SMILES,"activation, negative = inhibition",Potency
CCOC(=O)C1CCN(C(=O)c2cccc(S(=O)(=O)N(CC)c3ccccc3)c2)CC1,-4.21%,
O=c1c(Cl)c(NC2CC2)cnn1-c1ccccc1,12.3%,
O=C(CNC(=O)c1ccccc1Br)NNC(=O)c1cccs1,-0.728%,
COc1ccc(CCNC(=O)COC(=O)c2cc(=O)c3ccccc3o2)cc1,1.25%,
CC(=O)c1c(C)[nH]c(C(=O)COc2ccc3c(C)cc(=O)oc3c2)c1C,-9.12%,
O=C(NCCS(=O)(=O)NCc1ccc(F)cc1)c1ccccc1,-1.67%,
Cc1nn(C)c(Cl)c1CN1CCC(n2nccc2NC(=O)C2CCCC2)CC1,-5.14%,
COc1cc(C(=O)NCC(c2ccco2)N2CCCC2)ccc1OCc1ccccc1 (stereo not drawn),-5.2%,
COc1ccc(C(=O)NCC(=O)N/N=C/c2cccnc2)cc1,-4.87%,
CCOc1ccc(NC(=O)c2ccc(NC(=O)COC(=O)c3ccc(NC(=O)CC#N)cc3)cc2)cc1,,2240 nM (active)
COC(=O)c1ccc(NCC(=O)c2ccccc2)cc1,,1780 nM (active)
COc1cccc(NC(=O)CSc2nnc(-c3cccnc3)o2)c1,-3.19%,
Cc1ccc(C(=O)Nc2ccc3c(c2)OCO3)cc1S(=O)(=O)N1CCCCC1,22%,
COC(=O)c1sc(NC(=O)COC(=O)C2CCC2)c(C(=O)OC)c1C,1.11%,
CC1CCN(S(=O)(=O)c2ccc3c(c2)n(C)c(=O)n3C)CC1,0.169%,
CN(CC(=O)Nc1ccc(Cl)cc1)CC(=O)Nc1cccc2ccccc12,-4.32%,
Cc1c(C(=O)Nc2ccccc2)sc2nc3n(c(=O)c12)CCCCC3,,2510 nM (active)
CC(NC(=O)Nc1ccc2c(c1)OCO2)c1ccncc1 (stereo not drawn),-3.45%,
CCc1cccc(C)c1NC(=O)COC(=O)CC1CCCC1,0.691%,
Cc1ccc(F)c(NC(=O)CCOc2ccccc2C)c1,-1.01%,
N#Cc1ccc(OCC(=O)NC(=O)NC2CCS(=O)(=O)C2)cc1 (stereo not drawn),-2.91%,
O=C(OCc1ccccc1F)c1ccc2c(c1)OCCO2,,3160 nM (active)
Cc1csc2nc(COC(=O)c3cccc(N(C)C)c3)cc(=O)n12,,2820 nM (active)

SMILES,"activation, negative = inhibition",Potency
CSc1ncccc1C(=O)Nc1ccc2c(c1)OCO2,-1.7%,
Cc1ccc(SCCSc2ncccn2)cc1,,2000 nM (active)
Cc1ccccc1Nc1nc(-c2cccnc2)cs1,,2000 nM (active)
COc1ccc(C2COC(=O)C2=N)c(NC(=O)c2ccccc2)c1 (stereo not drawn),-5.53%,
C=CCNC(=O)c1ccc2c3n(nc2c1)-c1ccc(C)cc1CO3,,891 nM (active)
Oc1ccccc1-c1cc(-c2ccc(Cl)cc2)n[nH]1,,2510 nM (active)
Nc1nc(COC(=O)CCC(=O)c2ccc(Cl)cc2)nc(Nc2ccccc2)n1,3.11%,
CC(C)CNS(=O)(=O)c1ccc(C(=O)Nc2ccc3c(c2)OCO3)cc1,-4.4%,
COc1cccc(C(O)c2nc3ccccc3n2C)c1 (stereo not drawn),-1.9%,
COc1ccccc1-c1nnc(SCC(=O)N2CC(C)CC(C)C2)o1 (stereo not drawn),-1.74%,
O=C(/C=C/c1ccc2c(c1)OCO2)NCc1ccc(F)cc1,0.0512%,
CNS(=O)(=O)c1cccc(C(=O)OCC(=O)N2c3ccccc3NC(=O)C2(C)C)c1,-3.9%,
Cc1cc(C)cc(NC(=O)NC2CCN(CC(=O)Nc3cccc(Cl)c3C)CC2)c1,-3.85%,
Cc1cc(NC(=O)COn2nnc3ccccc32)no1,4.33%,
Fc1ccc(COc2cccc(-c3n[nH]c(=S)o3)c2)cc1,1.15%,
O=C(Nc1ccc2c(c1)OCCO2)C1CCCN(c2ncccn2)C1 (stereo not drawn),,316 nM (active)
COc1cc(CC(=O)NCc2cccs2)cc(OC)c1OC,1.53%,
Cc1nonc1C1CCCN1C(=O)c1cc(COc2cccc(C(F)(F)F)c2)on1 (stereo not drawn),0.106%,
O=C(c1cnn2ccccc12)N1CCc2ccccc21,,1780 nM (active)
Cc1cc(C(=O)NNC(=O)c2ccccc2O)c(C)o1,-2.2%,
CC(=O)Oc1ccc(-c2nc3c(C)cccc3c(=O)o2)cc1,14.5%,
CCOC(=O)CC1(NC(=O)c2cc(COc3cncc(Cl)c3)on2)CCCCC1,-9.36%,
C[C@H](NC(=O)c1[nH]cnc1C(=O)Nc1nccs1)c1ccccc1,-3.31%,

SMILES,"activation, negative = inhibition",Potency
CC(=O)c1ccc(NC(=O)CSC(=S)N2CCCC2)cc1,12.2%,
O=C(Nc1ccccc1)c1ccc2c(c1)OCCCO2,,562 nM (active)
Cc1cc2oc(C(=O)Nc3c(C)n(C)n(-c4ccccc4)c3=O)c(C)c2cc1Cl,-5.97%,
c1ccc(-n2nc3ccccc3n2)cc1,-3.95%,
CC(=O)Nc1ccc(/C=C/C(=O)c2ccccc2)cc1,,3980 nM (active)
COC(=O)c1cccc(NC(=O)c2cccc(N3C(=O)CCC3=O)c2)c1,-2.95%,
Cc1cccnc1CC(C)NC(=O)c1cc(COc2cncc(Cl)c2)on1 (stereo not drawn),21.8%,
COc1ccc(C2(C)ON(c3ccccc3C(F)(F)F)C2=O)cc1 (stereo not drawn),-2.59%,
COc1ccccc1N1CCN(C(=O)Cn2nnc(-c3cccs3)n2)CC1,-2.68%,
CCOC(=O)c1c(C)[nH]c(C(=O)OCC(=O)N2CCCC2=O)c1C,5.19%,
CCOc1ccc2oc(C(=O)N(CC)CC(=O)Nc3ccc(NC(C)=O)cc3)c(C)c2c1,-1.55%,
CCN(CC)C(=O)c1sc2nc(-c3ccccc3)ccc2c1N,,1780 nM (active)
O=C(CCc1ccccc1Cl)Nc1ccc(S(=O)(=O)Nc2nccs2)cc1,-4.37%,
COc1ccc(OC)c(-c2csc(-c3cccs3)n2)c1,5.35%,
CCCC(=O)N1c2ccc(-c3csc(N)n3)cc2CC1C (stereo not drawn),,2820 nM (active)
Cc1cccc(OCCC(=O)OCc2csc(CC(=O)Nc3ccccc3C)n2)c1,-2.11%,
CSc1ccccc1N1CCN(CCCCCC(=O)NC2CCCc3ccccc32)CC1 (stereo not drawn),-35.3% [at 46.1 µM],
COc1cccc(CC(=O)Nc2ccc(-c3csc(C)n3)cc2)c1,4.45%,
O=C(Nc1cc2ccccc2oc1=O)C1CCCCC1,,562 nM (active)
COc1ccccc1C1=CC(=O)C[C@H](c2ccc(F)cc2)C1,-6.18%,
O=C(NCCSc1ncc(-c2ccccc2)[nH]1)c1ccco1,4.74%,
CCCCn1c(N)c(N(CCC(C)C)C(=O)COC(=O)c2cccnc2OCC)c(=O)[nH]c1=O,-0.914%,
CC(C)(C)OC(=O)N/N=C/c1ccc(C(=O)O)cc1,10.3%,

SMILES,"activation, negative = inhibition",Potency
Cc1cnc(NC(=O)CSc2c(Cl)cccc2Cl)s1,0.703%,
Cc1[nH]n(C)c(=O)c1C(=O)c1c(-c2c(Cl)cccc2Cl)noc1C,-6.11%,
O=C(Nc1ccccc1)Nc1nc2ccccc2s1,,1120 nM (active)
c1ccc(-n2cccc2)c(N2CCCCC2)c1,-2%,
c1csc(-c2nc(-c3ccncc3)no2)c1,,2510 nM (active)
O=C(NCCc1csc(-c2ccccc2)n1)c1ccccc1F,6.61%,
COc1ccccc1Nc1nnc(SC(C)C(=O)NC2CC2)s1 (stereo not drawn),-3.09%,
NS(=O)(=O)c1ccc(CNC(=O)c2cccc(S(=O)(=O)N3CCc4ccccc43)c2)cc1,-5.28%,
COc1cccc(-c2nc(CS(=O)CC(=O)NCc3ccc(F)cc3)c(C)o2)c1 (stereo not drawn),-0.564%,
O=C(CN1CCN(c2ccccn2)CC1)N1CCc2ccccc21,-2.95%,
Cn1ccnc1SCC(=O)Nc1ccc2c(c1)OCCO2,,2510 nM (active)
COc1ccc2c(c1)[C@H]1[C@H](CO2)[C@H](c2ccccc2)[C@]2(C)C(=O)Nc3cc(F)c(F)cc3C(=O)N12,-9.74%,
O=C(CCc1ccccc1)NNc1ccc(F)cc1,-0.275%,
CN(Cc1ccccc1)S(=O)(=O)c1nnc(NC(=O)c2ccccc2F)s1,0.085%,
Cc1cc(NC(=O)COc2ccc([N+](=O)[O-])cc2)no1,2.19%,
COc1ccc(/C=C/c2nnc(NC(=O)C(C)C)s2)cc1,24.8%,
COc1ccc(C(=O)Nc2ccccc2C(=O)N/N=C/c2ccc(O)c(OC)c2)cc1,-0.509%,
O=c1[nH]c2cccnc2n(CCNc2ncc(C(F)(F)F)cc2Cl)c1=O,-2.72%,
CC(=O)Oc1ccc2c(c1)C(=O)c1ccccc1C2=O,13.4%,
O=C(CSCc1ccccc1)N1CCc2ccccc21,,1780 nM (active)
CC(NC(=O)CSc1nc2c(cc1C#N)CN(C)CC2)c1ccccc1 (stereo not drawn),13.2%,
